Results reported in publication PMC12670160, “A drug-repurposing screen of FDA- and EMA-approved drugs identifies two NF-κB inhibitors active against eumycetoma” (Journal of Antimicrobial Chemotherapy, 2025).
Structures can show the parent of a compound that is named as a salt. Where two headings read alike, the source gives them in different places. Hit rate of the full screen: of about 5,300 compounds, about 130 (2.5%) showed an effect of 50% or more. The entries come from a sample that favours strong results as a whole.

Tested on: M. mycetomatis strain mm55
Conditions: 96 h, 2 µM

Structure (SMILES)	% viability (m. mycetomatis hyphae) [%]	% viability (primary screen, metabolic activity vs growth control, inhibitor) [%]
C=CCN1CC[C@@]2(C)c3cc(O)ccc3C[C@H]1[C@H]2C [ONC0000854, skf10047]	56.88	
c1ccc(CC(c2ccccc2)N2CCCCC2)cc1 (stereo not shown) [ONC0000060, 112diphenylethylpiperidine]	45.07	
OCC(Br)(Br)Br [ONC0003374, 222tribromoethanol]	70.94	
COc1ccc(C(=O)c2c(C)n(CCN3CCOCC3)c3cc(I)ccc23)cc1 [ONC0003455, am630 iodopravadoline]	49.32	
C[C@@H](N)C(=O)N[C@@H](CO)C(=O)N[C@H](C(=O)N[C@H](C(=O)N[C@H](C(=O)N[C@@H](CC(N)=O)C(=O)N[C@@H](Cc1ccc(O)cc1)C(=O)N[C@H](C(N)=O)[C@@H](C)O)[C@@H](C)O)[C@@H](C)O)[C@@H](C)O [ONC0001968, dapta]		96.08
O=C1C=C2C=C[C@@H]3C[C@@]2(O1)[C@H]1CCCCN31 [ONC0004197, securinine]	79.41	
C=C(C)[C@@H]1[C@H]2OC(=O)[C@H]1[C@]1(O)C[C@H]3O[C@]34C(=O)O[C@H]2[C@]14C [ONC0004797, picrotoxinin]	48.22	
Oc1ccc2c3c1O[C@H]1c4[nH]c5ccccc5c4C[C@@]4(O)[C@@H](C2)N(CC2CC2)CC[C@]314 [ONC0001519, naltrindole]	93.26	
Cc1ccccc1-n1c(CF)nc2ccc(N)cc2c1=O [ONC0003405, afloqualone]	71.52	
CC(=O)O[C@H]1CC[C@@]2(C)C(=CC(=O)[C@@H]3[C@@H]2CC[C@]2(C)C(=O)CC[C@@H]32)C1 [ONC0002730, 7oxodehydroepiandrosterone acetate]	95.04	
COC(=O)CC[C@@H]1N=C(c2ccccn2)c2cc(Br)ccc2-n2c(C)cnc21 [ONC0001123, remimazolam benzenesulfonate]	82.85	
OCC(O)[C@H]1O[C@@H]2O[C@H](C(Cl)(Cl)Cl)O[C@@H]2[C@H]1O (stereo partly shown) [ONC0004285, chloralose]	88.6	
NC(=S)N/N=C/c1coc2ccccc2c1=O [ONC0001578, fpa124]	55.38	
Ic1cncc(OC[C@@H]2CCN2)c1 [ONC0001838, 5iodoa85380]	120.9	
Cc1[nH]c2ccc(O)cc2c1CCN [ONC0000021, 2methyl5hydroxytryptamine]	80.31	
COc1ccsc1CNCC[C@@]1(c2ccccn2)CCOC2(CCCC2)C1 [ONC0001391, oliceridine hydrochloride]	102.3	
Cc1ncc(OC[C@@]2(c3cccc(F)c3)C[C@H]2C(=O)Nc2ccc(F)cn2)c(C)n1 [ONC0001232, lemborexant]	126.3	
Clc1ccc(CO/N=C(\Cn2ccnc2)c2ccc(Cl)cc2Cl)c(Cl)c1 [Oxiconazole nitrate]	0.8852	
CC(=O)O[C@H]1CC[C@@]2(C)C(=CCC3C2CC[C@]2(C)C(=O)CCC32)C1 (stereo partly shown) [ONC0003269, prasterone acetate]	44.2	
C[C@]12CC[C@H](O)C[C@@H]1CC[C@@H]1[C@H]2CC[C@]2(C)C(=O)CC[C@@H]12 [ONC0005247, epiandrosterone 3androsterone]	106.6	

Structure (SMILES)	% viability (m. mycetomatis hyphae) [%]	% viability (primary screen, metabolic activity vs growth control, inhibitor) [%]
O=C(C[S+]([O-])C(c1ccccc1)c1ccccc1)NO (stereo not shown) [ONC0001184, adrafinil]	106.5	
CC(C)(O)[C@H]1[C@@H]2OC(=O)[C@@H]1[C@]1(O)C[C@H]3O[C@]34C(=O)O[C@H]2[C@]14C [ONC0002779, picrotin]	109.3	
CC(C)CC(N)C1(c2ccc(Cl)cc2)CCC1 (stereo not shown) [ONC0002665, bts54505]	62.54	
CC(=O)NCCCOc1ccc(C(=O)N2CCC(N3C(=O)CCc4ccccc43)CC2)cc1 [ONC0002419, fuscoside]	92.96	
Cc1cccc(C)c1N=C1NCCCS1 [ONC0000628, xylazine]	103.4	
OC1(c2ccc(Cl)cc2)c2ccccc2C2=NCCN21 (stereo not shown) [ONC0005297, mazindol]	110.5	
COC(=O)/C=C/C(=O)N[C@@H]1CC[C@@]2(O)[C@H]3Cc4ccc(O)c5c4[C@@]2(CCN3CC2CC2)[C@H]1O5 [ONC0001459, betafunaltrexamine]	48.02	
CC(=O)[C@H]1CC[C@H]2[C@@H]3CC[C@@H]4C[C@H](O)CC[C@]4(C)[C@H]3CC[C@]12C [ONC0001671, allopregnanolone]	102.1	
O=C1NC(=S)NC(=O)C1C(=O)Nc1ccccc1 [ONC0002959, merbarone]	104.2	
COC(=O)C1=C(C)NC(C)=C(C(=O)OCCCN2CCC(c3ccccc3)(c3ccccc3)CC2)[C@@H]1c1cccc([N+](=O)[O-])c1 [ONC0000198, dexniguldipine]	76.6	
Cc1ccc2c(c1)[C@]13CCCC[C@@H]1[C@H](C2)N(C)CC3 [ONC0001964, dimemorfan]	96.79	
Oc1ccc2c3c1O[C@H]1c4oc5ccccc5c4C[C@@]4(O)[C@@H](C2)N(CC2CC2)CC[C@]314 [ONC0001439, naltriben]	49.95	
O=C(Nc1ccccc1F)N[C@H]1N=C(c2ccccc2)c2ccccc2NC1=O [ONC0000966, rsv604]	70.36	
CN(C)CCNc1nc2cc(O)ccc2c2c1C(=O)c1ccccc1-2 [ONC0002255, tas103 dihydrochloride]	114.4	
CN(C(=O)/C=C/c1ccoc1)[C@@H]1CC[C@@]2(O)[C@H]3Cc4ccc(O)c5c4[C@@]2(CCN3CC2CC2)[C@H]1O5 [ONC0001145, nalfurafine hydrochloride]	84.21	
O=C(O)Cc1cccnc1C(=O)O [ONC0001551, homoquinolinicacid]	85.08	
Oc1ccc2c3c1O[C@H]1c4[nH]c5c(c4C[C@@]4(O)[C@@H](C2)N(CC2CC2)CC[C@]314)C[C@@]1(O)[C@H]2Cc3ccc(O)c4c3[C@@]1(CCN2CC1CC1)[C@H]5O4 [ONC0002653, norbinaltorphiminedihydrochloride]	66	
COc1ccc(C(=O)c2c(C)n(CCN3CCOCC3)c3ccccc23)cc1 [ONC0001936, pravadoline]	72.97	
COc1cc2cc(c1Cl)N(C)C(=O)C[C@H](OC(=O)C(C)C)[C@]1(C)O[C@H]1[C@H](C)[C@@H]1C[C@@](O)(NC(=O)O1)[C@H](OC)/C=C/C=C(\C)C2 [ONC0000769, ansamitocin p3]	44.45	
Oc1ccc2c3c1O[C@H]1[C@@H](O)CC[C@@]4(O)[C@@H](C2)N(CC2CCC2)CC[C@]314 [ONC0002017, nalbuphinehcl]	86.82	
